Laboratory results published in PubChem BioAssay (NCATS).
Inconclusive results are not listed. Active and inactive are the calls of the source. Calls come from the whole dose curve; as a rule, active = well fitted curve in the direction sought with a large enough effect; inconclusive = small, poorly fitted or top-dose-only effect, or another doubt; inactive = no such curve, though single readings can be large; an effect the other way counts as inactive or inconclusive.

Tests used:
[1] = biological target: Calcium and integrin-binding protein 1 (Homo sapiens) (UniProt Q99828); assay: Primary qHTS for Identification of Calcium Integrin Binding Protein 1 (CIB1) Competitor (AID 1508620);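 note: GST tagged CIB1 binding a fluorescein labelled alphaIIb integrin peptide tracer; top concentration of the series differs between compounds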
Calcium and integrin-binding protein 1 (Homo sapiens), sequence (Q99828 whole entry, looked up): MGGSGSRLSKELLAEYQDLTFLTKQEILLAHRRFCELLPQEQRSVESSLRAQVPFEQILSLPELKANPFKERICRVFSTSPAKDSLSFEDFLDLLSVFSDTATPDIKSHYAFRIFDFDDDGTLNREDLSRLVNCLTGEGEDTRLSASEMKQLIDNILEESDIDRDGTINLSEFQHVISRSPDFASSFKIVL
Procedure, shortened: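 Fluorescence polarization competition: GST-tagged CIB1 (1 uM final) preincubated with compound 15 min at room temperature, then FITC-labelled alphaIIb peptide (100 nM final) added. After 15 min at room temperature, polarization read at Ex 480/Em 540.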

[2] = Primary qHTS for inhibitors of nuclear receptor binding SET domain protein 2 (NSD2) in an isogenic RCH-ACV NSD2 p.E1099K mutant (9B) (AID 1645876); note: nearly all actives have a fitted effect of over 70% in size
[3] = Primary qHTS for inhibitors of nuclear receptor binding SET domain protein 2 (NSD2) in an RCH-ACV wild type WT cells (2C) (AID 1645877); note: nearly all actives have a fitted effect of over 70% in size
% is set by controls: 0 for no effect and ±100 for the full control effect.

CC(O)CCc1ccc(O[C@@H]2O[C@H](CO)[C@@H](O)[C@H](O)[C@H]2O)cc1 (some centres not stated)
inactive: Potency [1] | Potency [2] | Potency [3]

CCCCCOC(=O)Nc1nc(=O)n(C2O[C@H](C)[C@@H](O)[C@H]2O)cc1F (some centres not stated)
inactive: Potency [1] | Potency [2] | Potency [3]

COc1cc2c(cc1O)CC(O)(CO)C(CO)C2c1ccc(OC2OC(CO)C(O)C(O)C2O)c(OC)c1 (configuration not stated)
inactive: Potency [1] | Potency [2] | Potency [3]

COc1cc(C(C)=O)ccc1O[C@@H]1O[C@H](CO[C@@H]2OC[C@@H](O)[C@H](O)[C@H]2O)[C@@H](O)[C@H](O)[C@H]1O
inactive: Potency [1] | Potency [2] | Potency [3]

COc1c2ccoc2nc2c(OC)c(O[C@@H]3O[C@@H](C)[C@H](O)[C@@H](O[C@@H]4O[C@H](CO)[C@@H](O)[C@H](O)[C@H]4O)[C@H]3OC(C)=O)ccc12
inactive: Potency [1] | Potency [2] | Potency [3]

COC1OC(=O)C2=C1C1(C)CCCC(C)(C)C1CC2O (configuration not stated)
inactive: Potency [1] | Potency [2] | Potency [3]

O=C(/C=C/c1ccccc1)O[C@@H]1[C@@H](CO)O[C@@](CO)(O[C@H]2O[C@H](CO)[C@@H](O)[C@H](O)[C@H]2O)[C@H]1O
inactive: Potency [1] | Potency [2] | Potency [3]

O=C(OC[C@H]1O[C@@H](Oc2ccccc2COC(=O)C2(O)C=CCCC2O)[C@H](O)[C@@H](O)[C@@H]1O)c1ccccc1 (some centres not stated)
inactive: Potency [1] | Potency [2] | Potency [3]

CC(=O)O[C@@H]1[C@H](O[C@@H]2O[C@H](CO)[C@@H](O)[C@H](O)[C@H]2O)[C@@H](O[C@@H]2O[C@@H](C)[C@H](O)[C@@H](O[C@@H]3O[C@H](CO)[C@@H](O)[C@H](O)[C@H]3O)[C@H]2O)[C@H](OC(=O)[C@]23CCC(C)(C)C[C@H]2C2=CCC4[C@@]5(C)C[C@H](O)[C@H](O[C@@H]6O[C@H](C(=O)O)[C@@H](O)[C@H](O)[C@H]6O)[C@@](C)(C(=O)O)C5CC[C@@]4(C)[C@]2(C)CC3)O[C@@H]1C (some centres not stated)
inactive: activity change, negative = inhibition [1] -1.12% [at 12.4 µM] | activity change, negative = viability loss [2] -4.25% [at 9.23 µM] | activity change, negative = cell killing [3] -3.72% [at 9.23 µM]
